# Assay outcomes from PubChem BioAssay.
# This is a sample that favours compounds with a hit; in the whole collection about 3% have one here.
# S16 F2sN tox: toxic to S16 Pmp22-F2sN Schwann cells; S16 Pmp22-F2sN Schwann cells viability, CellTiter-Glo, 24 h; Potency, µM (titrated, usually from 57.5 µM), inactives show top-dose activity change, negative = cytotoxicity, usual class: cytotoxic; 43,000 tested, 0.48% active; further: potency means the concentration at half of the fitted maximal effect; on the % scale 0 is the no-effect control and ±100 the full control effect; nearly all actives have a fitted effect of over 65% in size
#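 S16 Pmp22-F2sN Schwann cells (500-1,000/well) in phenol-red-free DMEM with 10% FBS received 23 nL compound by pin tool for 24 h at 37 °C. Viability was then read as CellTiter-Glo luminescence after 15 min at room temperature.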
# p53null 32C tox: p53 null cell cytotoxicity, permissive temperature. Potency, µM (top dose mostly 46.1 µM), inactives show at the highest dose activity change, negative = cytotoxicity, usual class: cytotoxic. 55,000 tested, 0.62% active. H1299-neo p53 null cells, ATP luminescence, 24 h, 32C. AID 903;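 further: potency means the concentration at half of the fitted maximal effect; 0% = DMSO only and -100% = full killing by 100 µM tamoxifen; nearly all actives have a fitted effect of over 55% in size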
#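 Cytotoxicity: H1299-neo (no p53), 32C, 24 h treatment. Concentrations up to 46 uM. Readout cellular ATP, luminescence. Normalization to DMSO basal and tamoxifen 100 uM maximal kill.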
# PMP22 txn prim: modulates PMP22 transcription in S16 Schwann cells; 43,000 tested, 2% active; AID 1508649; S16 Pmp22-F2sN Schwann cells, FLuc/NLuc coincidence luminescence, 24 h; Potency, µM (doses to about 57.5 µM), inactives show top-dose activity change, negative = inhibition, actives largely listed as inhibitors; active means clear falling dose curves in both reporters; inconclusive means both reporters move, but less clearly or upward; inactive means either reporter flat; the % is the NLuc reporter signal; further: potency means the concentration at half of the fitted maximal effect; on the % scale 0 is the no-effect control and ±100 the full control effect
#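 Rat S16 Pmp22-F2sN cells, 500-1,000/well in phenol red-free DMEM + 10% FBS, compound-treated 24 h (37C, 5% CO2). Luminescence: FLuc read, Stop&Glo added, NLuc read.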
# p53null 39C kill: selectivity test: cytotoxicity in p53 null cells, nonpermissive temperature; H1299 p53-null (neo) cells, 39C, ATPlite viability, 24 h; Potency, µM (doses to about 46.1 µM), without a hit: at the top dose activity, negative = cell killing, most hits filed as cytotoxic; 55,000 tested, 0.97% active; AID 904;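 further: potency means the concentration at half of the fitted maximal effect; 0% = DMSO only and -100% = full killing by 100 µM tamoxifen; nearly all actives have a fitted effect of over 50% in size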
#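 Temperature-shift cytotoxicity format: compound titrations on p53-null or A138V-expressing H1299 cells held 24 hr at 39C, cell ATP then measured, AC50 from Hill model.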
# OvCa metastasis: inhibitors of ovarian cancer cell adhesion and invasion in omental model. SKOV3ip1-GFP adhesion/invasion on 3D omental model, fluorescence. 46,000 tested, 0.1% active. Potency, µM (titrated, usually from 45.8 µM), without a hit: at the top dose activity change, negative = inhibition, usual class: inhibitors;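 further: potency means the concentration at half of the fitted maximal effect; plate controls were DMSO wells for no effect and tomatine positive control wells for full effect; nearly all actives have a fitted effect of over 65% in size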
#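 A 3D layer of primary human omental fibroblasts, mesothelial cells, fibronectin and collagen I, grown 48 hr, received SKOV3ip1-GFP cells in serum-free medium plus compounds at 0.36-46 umol/L. After 2 hr RT and 16 hr 37 C, fixed adherent GFP cells were counted; normalized to DMSO and tomatine.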
# mTORC1 inh: reduces mTORC1 signaling in Tsc2 and p53 null MEF cells | Tsc2-/- p53-/- MEF, phospho-rpS6 immunofluorescence/PI, 24 h | 44,000 tested, 0.78% active | Potency, µM (top dose mostly 38.3 µM), for the others: at the highest dose activity change, negative = inhibition, usual class: inhibitors | AID 493208;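 further: potency means the concentration at half of the fitted maximal effect; plate controls were DMSO for no effect and rapamycin for full effect; nearly all actives have a fitted effect of over 50% in size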
#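 Immunofluorescence of rpS6 phosphorylation in Tsc2-/-, p53-/- MEFs after 24 h compound exposure, normalized to propidium iodide signal. Activity is expressed as % positive cells, thresholded with 7.5 nM rapamycin.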
# NLuc sat counter: NanoLuc enzyme inhibition artifact for PMP22 screen | shares compounds with PMP22 txn prim | Potency, µM (highest dose often 57.5 µM), without a hit: at the highest dose activity change, negative = inhibition, most hits filed as inhibitors | 690 tested, 4% active | Secreted NLuc enzyme (filtered S16 cell medium), Nano-Glo luminescence | AID 1508638; further: potency means the concentration at half of the fitted maximal effect; on the % scale 0 is the no-effect control and ±100 the full control effect
# NLuc Km counter: counter-screen for PMP22 expression modulators: NanoLuc inhibition at Km; Potency, µM (doses to about 57.5 µM), inactives show at the top dose activity change, negative = inhibition, usual class: inhibitors; shares compounds with PMP22 txn prim; secreted NLuc enzyme, coelenterazine luminescence, Km conditions; 690 tested, 5% active; further: potency means the concentration at half of the fitted maximal effect; on the % scale 0 is the no-effect control and ±100 the full control effect
# FLuc ctr PMP22: counter-screen for PMP22 expression modulators: firefly luciferase inhibition; shares compounds with PMP22 txn prim; purified P. pyralis FLuc, luminescence, 10 min; Potency, µM (doses to about 57.5 µM), without a hit: at the top dose activity, negative = inhibition, most hits filed as inhibitors; 690 tested, under 10 active; further: % of control where 0% means no effect
# Target sequence (P08659 whole entry, looked up): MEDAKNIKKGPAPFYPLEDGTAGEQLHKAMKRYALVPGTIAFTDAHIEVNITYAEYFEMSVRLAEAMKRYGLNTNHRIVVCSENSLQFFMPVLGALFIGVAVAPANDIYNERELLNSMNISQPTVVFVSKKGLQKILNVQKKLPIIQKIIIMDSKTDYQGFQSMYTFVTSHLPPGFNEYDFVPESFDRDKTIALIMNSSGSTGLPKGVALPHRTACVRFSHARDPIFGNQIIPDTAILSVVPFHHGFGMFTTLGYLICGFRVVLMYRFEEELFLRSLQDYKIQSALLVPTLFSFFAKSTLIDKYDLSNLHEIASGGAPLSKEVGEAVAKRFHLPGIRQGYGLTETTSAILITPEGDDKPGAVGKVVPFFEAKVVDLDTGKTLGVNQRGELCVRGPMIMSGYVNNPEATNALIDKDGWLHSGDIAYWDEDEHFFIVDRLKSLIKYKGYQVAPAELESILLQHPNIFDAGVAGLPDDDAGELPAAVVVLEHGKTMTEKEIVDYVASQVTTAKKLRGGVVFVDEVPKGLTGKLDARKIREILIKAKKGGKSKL
# S16 F2sN tox cnf: confirmation of cytotoxicity in S16 Pmp22-F2sN Schwann cells (luciferase reporters placed in the Pmp22 gene). shares compounds with PMP22 txn prim. S16 Schwann cells viability, CellTiter-Glo ATP luminescence, 24 h. Potency, µM (series often up to 57.5 µM), for the others: at the highest dose activity change, negative = viability loss, most hits filed as cytotoxic. 690 tested, 7% active. AID 1508641; further: potency means the concentration at half of the fitted maximal effect; on the % scale 0 is the no-effect control and ±100 the full control effect
# PMP22 txn conf: confirmation of modulators of PMP22 gene transcription in S16 cells. AID 1508646. shares compounds with PMP22 txn prim. 690 tested, 22% active. Potency, µM (titrated, usually from 57.5 µM), inactives show top-dose activity change, negative = inhibition, most hits filed as inhibitors. S16 Schwann cells Pmp22-F2sN, dual luciferase, 24 h; active means clear falling dose curves in both reporters; inconclusive means both reporters move, but less clearly or upward; inactive means either reporter flat; the % is the FLuc reporter signal; further: potency means the concentration at half of the fitted maximal effect
# Numbers without * were called inactive; i = inactive; u = inconclusive; x = no result given. Unless noted, the call rests on the fitted dose curve; in most records, active means well fitted curve in the direction sought with a large enough effect; inconclusive means small, poorly fitted or top-dose-only effect, or another doubt; inactive means no such curve, though single readings can be large; an effect the other way counts as inactive or inconclusive.
SMILES,S16 F2sN tox,p53null 32C tox,PMP22 txn prim,p53null 39C kill,OvCa metastasis,mTORC1 inh,others
CCOC(=O)Nc1ccc(NCc2ccc(F)cc2)cc1N,x,x,x,x,-7.2%,x,
CN1CCN(c2oc(-c3ccc(COc4ccccc4)o3)nc2C#N)CC1,0.0%,-11.6%,35.4%,-16.8%,-21.0%,-13.6%,
C[C@@H]1[C@@H](CC(C[C@H]2O[C@@H]3O[C@]4(C)CC[C@@H]5[C@H](C)CC[C@@H]([C@H]2C)[C@@]35OO4)C[S+](=O)([O-])c2ccc(COC(=O)N(C)C)cc2)O[C@@H]2O[C@]3(C)CC[C@H]4[C@H](C)CC[C@@H]1[C@@]24OO3 (stereo partly specified),x,x,x,x,-4.8%,x,
C[C@@H]1CC[C@H]2[C@@H](C)C(=O)O[C@@H]3O[C@@]4(C)CC[C@H]1[C@]32OO4,x,x,x,x,-4.4%,x,
CCOP(=O)(OCC)C(C)NC(=O)N(CCCl)N=O (stereo unspecified),x,x,x,x,13.4%,x,
COc1ccc(N2CCN(C(=O)C3CCCN(S(=O)(=O)c4ccc5c(c4)CCCN5C(C)=O)C3)CC2)cc1 (stereo unspecified),u,2.0%,14.1µM*,-10.8%,i,7.36µM*,
O=C(Nc1nc2ccccc2s1)c1cccn(Cc2ccccc2)c1=O,14.2%,u,-17.2%,7.8%,i,-2.2%,
CC(=CCCC1=CCC(C2=CC(=O)OC2O)OC1O)CCC1=C(C)CCCC1(C)C (stereo unspecified),x,x,x,x,-3.3%,x,
Cc1nc2c(=O)n(C)c(=O)nc-2n(C)n1,x,1.26µM*,x,3.16µM*,x,x,
COC(=O)C1CN(C#N)N(c2ccc(Cl)cc2)C12c1ccccc1-c1ccccc12 (stereo unspecified),x,8.91µM*,x,u,x,x,
C[C@H]([C@H](O)CCC(C)(C)O)[C@H]1CC[C@@]2(O)C3=CC(=O)[C@@H]4C[C@@H](O)[C@@H](O)C[C@]4(C)[C@@H]3CC[C@]12C,x,x,x,x,-8.6%,x,
Cc1ccc(NC(=O)CSc2nc(-c3ccco3)cc(C(F)(F)F)n2)c(C)c1,u,23.2%,u,u,u,0.826µM*,
Cc1oc(-c2cccc(Cl)c2)nc1CN1CCC(C(=O)NCCCN2CCN(c3cccc(Cl)c3)CC2)CC1,u,-5.0%,11.9µM*,u,0.6%,0.1%,NLuc sat counter=u;NLuc Km counter=u;FLuc ctr PMP22=3.6%;S16 F2sN tox cnf=27.3µM*;PMP22 txn conf=u
C[C@](O)(COc1ccc(C#N)cc1)C(=O)Nc1ccc(C#N)c(C(F)(F)F)c1,x,x,x,x,-8.0%,x,
CCOc1ccc2nc(NC(=O)c3cccn(Cc4ccc(C)cc4)c3=O)sc2c1,11.1%,-3.9%,-22.7%,25.9%,-1.1%,-4.8%,
CCn1nc(-c2ccccc2)nc2c(=O)n(C)c(=O)nc1-2,x,3.55µM*,x,18.2%,x,x,
C=C[C@@H]1CN2CCC1C[C@@H]2[C@@H](O)c1ccnc2ccccc12 (stereo partly specified),x,x,x,x,-15.5%,x,
Cc1nn2c(=O)cc(COC(=O)c3ccccc3NC(=O)c3cccs3)nc2s1,-8.3%,-1.8%,7.13µM*,u,11.0%,0.0%,NLuc sat counter=-4.3%;NLuc Km counter=2.2%;FLuc ctr PMP22=-2.8%;S16 F2sN tox cnf=9.3%;PMP22 txn conf=31.7%
CCCOC(=O)c1c(C)oc2c1cc(NS(=O)(=O)c1ccc(OCC)cc1)c1ccccc12,1.4%,-3.8%,8.91µM*,u,i,u,NLuc sat counter=-5.7%;NLuc Km counter=2.7%;FLuc ctr PMP22=-7.2%;S16 F2sN tox cnf=11.6%;PMP22 txn conf=u
CC(C)N[C@@H]1CCn2c(=O)[nH]c3cccc(c32)[C@@H]1O,x,x,x,x,5.0%,x,
Cc1ccc(S(=O)(=O)c2nnn3c2nc(N2CCC(C(N)=O)CC2)c2cc(Cl)ccc23)cc1C,u,11.3%,16µM*,u,-21.4%,0.8%,
O=C(c1ccccc1)c1ccc2nc(N3CCN(c4ccc(F)cc4)CC3)c3nncn3c2c1,16.4%,4.7%,u,-19.7%,7.2%,4.14µM*,
Cc1oc(-c2ccccc2Cl)nc1CN1C(=O)CN=C(c2ccccc2)c2cc(Cl)ccc21,u,10.9%,u,-8.7%,1.0%,-8.2%,
CCN1C[C@]2(OC(=O)c3ccccc3NC(C)=O)CC[C@H](OC)[C@@]34[C@H]5CC6[C@@H](OC)C[C@](O)(C(C[C@@H]23)[C@@H]14)[C@@]5(O)[C@@H]6OC,x,x,x,x,-1.2%,x,
COc1ccc(CNC(=O)Cn2c(SCC(=O)Nc3ccc(C)c(C)c3)nc3ccccc32)cc1,-29.1%,u,u,u,u,16.5µM*,
COc1ccc2nc(NC(=O)c3nc(S(=O)(=O)Cc4cccc(C)c4)ncc3Cl)sc2c1,10µM*,-27.0%,6.23µM*,u,u,6.56µM*,
Cc1ccc(NC(=O)N(Cc2ccc3c(c2)OCO3)C2CCN(Cc3ccccc3)CC2)cc1C,u,-5.2%,14.1µM*,-23.8%,u,u,NLuc sat counter=-11.7%;NLuc Km counter=u;FLuc ctr PMP22=-1.7%;S16 F2sN tox cnf=u;PMP22 txn conf=u
